Test [1] can be described thus: qHTS assay to identify small molecule antagonists of the thyroid receptor (TR) signaling pathway - cell viability counter screen (AID 743064). Further: nearly all actives have a fitted effect of over 50% in size. Further: potency means the concentration at half of the fitted maximal effect. The method in brief: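 GH3.TRE-Luc cells, 4 h pre-plating; cpd + T3 1 nM final; 37 °C 23.5 h; CellTiter-Fluor 30 min; fluorescence read.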
In general terms: In qHTS, concentration-response curves come from the screen itself.

Test [2] in a line: qHTS assay to identify small molecule antagonists of the thyroid receptor (TR) signaling pathway (AID 743065). Further: nearly all actives have a fitted effect of over 55% in size. Further: potency means the concentration at half of the fitted maximal effect. The method in brief:
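GH3.TRE-Luc rat pituitary cells carrying two TR response elements driving luciferase were plated for 4 h, given compound plus 1 nM T3 (final), and incubated 23.5 h at 37 C. ONE-Glo luminescence measured reporter inhibition; CellTiter-Fluor fluorescence tracked cytotoxicity.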

For test [3], the system named is thyroid hormone receptor (rat, GH3 cells). Kind of test: qHTS assay to identify small molecule agonists of the thyroid receptor (TR) signaling pathway (AID 743066; calls by dose curve).
The target of test [4] is Estrogen receptor (Homo sapiens) (UniProt P03372). Kind of test: qHTS assay to identify small molecule antagonists of the estrogen receptor alpha (ER-alpha) signaling pathway (AID 743069; active means well fitted curve in the direction sought with a large enough effect in the signal ratio in the repeat runs, not every such curve was filed as active; the % refers to the signal ratio). The method in brief: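 A 17beta-estradiol challenge was applied right after compound transfer to ER-alpha-UAS-bla HEK293 cells previously kept in charcoal-stripped serum. Plates stood 18 hr at 37C and 5% CO2; fluorescence was read following 2 hr FRET substrate loading at room temperature.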

The target is the same in test [5]. Kind of test: qHTS assay to identify small molecule agonists of the estrogen receptor alpha (ER-alpha) signaling pathway (AID 743075; calls by dose curve;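 further: HEK293 GripTite cells with ER-alpha and UAS-driven beta-lactamase reporter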).
For test [6] the target is unchanged. Kind of test: qHTS assay to identify small molecule agonists of the estrogen receptor alpha (ER-alpha) signaling pathway using the BG1 cell line (AID 743079). Further: nearly all actives have a fitted effect of over 20% in size. Particulars: BG1Luc4E2 cells, ERE-luciferase agonist, 22 h; activation: at 70.3 µM (top of the series).
Test [7] in a line: qHTS assay to identify small molecule antagonists of the estrogen receptor alpha (ER-alpha) signaling pathway using the BG1 cell line - cell viability counter screen (AID 743081).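 Further: compound given together with 17beta-estradiol as the ER stimulus; nearly all actives have a fitted effect of over 45% in size.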
The next test deals with Aromatase (Homo sapiens) (UniProt P11511). Kind of test: qHTS assay to identify aromatase inhibitors (AID 743083). Further: nearly all actives have a fitted effect of over 55% in size.
Test [8] is described as follows: qHTS assay to identify aromatase inhibitors - cell viability counter screen (AID 743084).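 Further: cells stimulated with testosterone during compound exposure; nearly all actives have a fitted effect of over 55% in size.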
The target of test [9] is Aryl hydrocarbon receptor (Homo sapiens) (UniProt P35869). Kind of test: qHTS assay to identify small molecule that activate the aryl hydrocarbon receptor (AhR) signaling pathway (AID 743085).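 Further: HG2L7.5c1 human HepG2 liver cells with stably integrated DRE-driven firefly reporter; nearly all actives have a fitted effect of over 15% in size.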 The procedure, abridged: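 Luminescence read-out: ONE-Glo reagent, 30 min at room temperature, in HG2L7.5c1 HepG2 reporter cells treated 24 h at 37C. Viability was measured beforehand by CellTiter-Fluor fluorescence after 30 min at 37C.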

The nature of test [10]: qHTS assay to identify small molecule that activate the aryl hydrocarbon receptor (AhR) signaling pathway - cell viability counter screen (AID 743086).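 Further: HepG2 liver cells carrying the AhR DRE luciferase reporter; nearly all actives have a fitted effect of over 45% in size.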 The procedure, abridged: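 HepG2-AhR-luc (HG2L7.5c1) cells, 4000/well, were preincubated 5 h at 37C, exposed to compound in qHTS format for 24 hr at 37C, then given CellTiter-Fluor for 30 min; viability was read as fluorescence in the reporter wells.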

Test [11] concerns the target Peroxisome proliferator-activated receptor gamma (Homo sapiens) (UniProt P37231). Nature of the test: qHTS assay to identify small molecule agonists of the peroxisome proliferator-activated receptor gamma (PPARg) signaling pathway (AID 743094; active means well fitted activation curve with a large enough effect in the signal ratio in the repeat runs, not every such curve was filed as active; the % refers to the signal ratio). The method in brief:
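Reporter activation was scored by fluorescence of cleaved LiveBLAzer B/G substrate (1 h, room temperature) in PPARg-bla HEK293H cells previously treated 17 h at 37C with DMSO-dissolved compounds.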

For test [12] the target is unchanged. Nature of the test: qHTS assay to identify small molecule antagonists of the peroxisome proliferator-activated receptor gamma (PPARg) signaling pathway (AID 743191; calls by dose curve; further: nearly all actives have a fitted effect of over 30% in size). The procedure, abridged:
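GeneBLAzer PPARg UAS-bla HEK293H cells carrying a UAS-driven beta-lactamase reporter were plated at 3000 cells/well, preincubated 5 h at 37C, then given compound for 17 h at 37C; LiveBLAzer B/G FRET substrate was read after 1 h at room temperature.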

Test [13] in a line: qHTS assay to identify small molecule antagonists of the peroxisome proliferator-activated receptor gamma (PPARg) signaling pathway - cell viability counter screen (AID 743194). Further: nearly all actives have a fitted effect of over 55% in size. The procedure, abridged:
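PPARg-UAS-bla HEK293H cells were plated, rested 5 h at 37 C, then treated with compounds plus rosiglitazone (50 nM final) for 17 h at 37 C; viability was then read by CellTiter-Glo luminescence after 30 min at room temperature.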

Test [14] can be described thus: qHTS assay for small molecule agonists of the antioxidant response element (ARE) signaling pathway (AID 743202; active means well fitted activation curve with a large enough effect in the signal ratio in the repeat runs, not every such curve was filed as active; the % refers to the signal ratio). The method in brief:
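Following a 16 h, 37 C exposure of reporter HepG2 cells (ARE-driven beta-lactamase, 2,000 cells/well) to compounds, FRET substrate was applied for 2 h at room temperature and fluorescence intensity recorded.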

Test [15] can be described thus: qHTS assay for small molecule agonists of the antioxidant response element (ARE) signaling pathway - cell viability counter screen (AID 743203; calls by dose curve; further: nearly all actives have a fitted effect of over 55% in size). The procedure, abridged: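 Viability counter screen: stably transfected ARE-bla HepG2 line, 16 hrs compound exposure at 37C/5% CO2, ATP-based CellTiter-Glo luminescence measured in the reporter wells.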
A short description of test [16]: qHTS assay for small molecule activators of the heat shock response signaling pathway - cell viability counter screen (AID 743209). Further: nearly all actives have a fitted effect of over 50% in size. The procedure, abridged: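 Viability of HSE-bla HeLa cells is measured with CellTiter-Glo in the wells already used for the reporter read. Compound exposure lasts 5 h at 37 C, and luminescence is read after 30 min at room temperature.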

Test [17] is described as follows: qHTS assay for small molecule activators of the heat shock response signaling pathway (AID 743210; active means well fitted activation curve with a large enough effect in the signal ratio in the repeat runs, with a control signal flat, not every such curve was filed as active; the % refers to the signal ratio). The procedure, abridged:
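Heat shock element–beta-lactamase HeLa reporter cells; qHTS with compounds for 5 h at 37 C; detection by FRET substrate fluorescence after 2.5 h at RT.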

A short description of test [18]: qHTS assay to identify small molecule antagonists of the estrogen receptor alpha (ER-alpha) signaling pathway - cell viability counter screen (AID 743074; calls by dose curve;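 further: HEK293 cells carrying ER-alpha-UAS-bla reporter stimulated with 17beta-estradiol; nearly all actives have a fitted effect of over 45% in size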).
Test [19] is described as follows: qHTS assay to identify small molecule antagonists of the estrogen receptor alpha (ER-alpha) signaling pathway using the BG1 cell line (AID 743080; calls by dose curve;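 further: BG1 cells stimulated with 17beta-estradiol alongside compound; nearly all actives have a fitted effect of over 25% in size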). The procedure, abridged:
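Readout is ONE-Glo luminescence, taken 30 min at room temperature after reagent addition, preceded by a CellTiter-Fluor viability read; BG1-Luc-4E2 cells had received compound and 17beta-estradiol for 21.5 h at 37 C.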

Records with an inconclusive call do not appear. Activity calls are given as the source filed them. Unless noted, the call rests on the fitted dose curve; in most records, active means well fitted curve in the direction sought with a large enough effect in the repeat runs; inconclusive means weak or mixed curves; inactive means no such curve, though single readings can be large; an effect the other way counts as inactive or inconclusive.

Estrogen receptor (Homo sapiens), sequence (P03372 whole entry, looked up): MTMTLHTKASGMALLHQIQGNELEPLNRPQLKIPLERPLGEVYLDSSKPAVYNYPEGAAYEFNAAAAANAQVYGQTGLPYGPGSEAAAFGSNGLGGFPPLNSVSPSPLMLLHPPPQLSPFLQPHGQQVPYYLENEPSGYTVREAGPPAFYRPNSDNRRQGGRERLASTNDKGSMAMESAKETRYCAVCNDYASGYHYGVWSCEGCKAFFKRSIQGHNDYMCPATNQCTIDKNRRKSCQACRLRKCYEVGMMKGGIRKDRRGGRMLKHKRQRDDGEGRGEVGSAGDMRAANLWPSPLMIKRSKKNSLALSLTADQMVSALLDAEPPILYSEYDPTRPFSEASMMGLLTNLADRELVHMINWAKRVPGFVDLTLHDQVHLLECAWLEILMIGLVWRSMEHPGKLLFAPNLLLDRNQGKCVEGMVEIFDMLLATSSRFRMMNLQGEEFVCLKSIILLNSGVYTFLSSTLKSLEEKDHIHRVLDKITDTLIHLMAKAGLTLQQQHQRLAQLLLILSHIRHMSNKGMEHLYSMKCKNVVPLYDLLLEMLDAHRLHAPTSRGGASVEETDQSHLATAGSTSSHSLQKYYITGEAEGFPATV
Aromatase (Homo sapiens), sequence (P11511 whole entry, looked up): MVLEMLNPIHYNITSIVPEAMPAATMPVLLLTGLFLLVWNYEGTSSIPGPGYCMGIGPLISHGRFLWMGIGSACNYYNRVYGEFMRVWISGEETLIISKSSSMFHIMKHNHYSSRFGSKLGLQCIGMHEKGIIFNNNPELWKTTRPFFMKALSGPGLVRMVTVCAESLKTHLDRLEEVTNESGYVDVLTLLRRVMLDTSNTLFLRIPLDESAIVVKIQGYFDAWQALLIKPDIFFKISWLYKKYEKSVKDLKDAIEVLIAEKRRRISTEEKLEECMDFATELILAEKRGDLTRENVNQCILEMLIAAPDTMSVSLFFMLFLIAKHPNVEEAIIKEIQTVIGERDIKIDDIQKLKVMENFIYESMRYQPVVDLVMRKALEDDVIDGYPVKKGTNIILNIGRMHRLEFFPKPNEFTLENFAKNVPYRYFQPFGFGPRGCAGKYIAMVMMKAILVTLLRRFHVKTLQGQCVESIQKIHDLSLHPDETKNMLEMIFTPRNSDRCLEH
Peroxisome proliferator-activated receptor gamma (Homo sapiens), sequence (P37231 whole entry, looked up): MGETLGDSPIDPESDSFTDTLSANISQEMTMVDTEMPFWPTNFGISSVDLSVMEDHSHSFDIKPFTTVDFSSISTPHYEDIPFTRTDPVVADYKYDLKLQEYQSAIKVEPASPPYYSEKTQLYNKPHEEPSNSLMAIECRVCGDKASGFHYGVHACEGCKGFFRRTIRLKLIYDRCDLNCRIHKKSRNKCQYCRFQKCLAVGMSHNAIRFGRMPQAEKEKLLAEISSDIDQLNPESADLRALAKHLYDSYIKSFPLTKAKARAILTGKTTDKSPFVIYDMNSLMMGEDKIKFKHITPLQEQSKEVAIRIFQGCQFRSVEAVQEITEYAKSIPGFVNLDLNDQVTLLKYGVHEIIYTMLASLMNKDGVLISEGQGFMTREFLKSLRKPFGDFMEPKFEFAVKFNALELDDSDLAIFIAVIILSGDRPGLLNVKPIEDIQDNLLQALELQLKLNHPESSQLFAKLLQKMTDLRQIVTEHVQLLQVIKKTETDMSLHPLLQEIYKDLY
Aryl hydrocarbon receptor (Homo sapiens), sequence (P35869 whole entry, looked up): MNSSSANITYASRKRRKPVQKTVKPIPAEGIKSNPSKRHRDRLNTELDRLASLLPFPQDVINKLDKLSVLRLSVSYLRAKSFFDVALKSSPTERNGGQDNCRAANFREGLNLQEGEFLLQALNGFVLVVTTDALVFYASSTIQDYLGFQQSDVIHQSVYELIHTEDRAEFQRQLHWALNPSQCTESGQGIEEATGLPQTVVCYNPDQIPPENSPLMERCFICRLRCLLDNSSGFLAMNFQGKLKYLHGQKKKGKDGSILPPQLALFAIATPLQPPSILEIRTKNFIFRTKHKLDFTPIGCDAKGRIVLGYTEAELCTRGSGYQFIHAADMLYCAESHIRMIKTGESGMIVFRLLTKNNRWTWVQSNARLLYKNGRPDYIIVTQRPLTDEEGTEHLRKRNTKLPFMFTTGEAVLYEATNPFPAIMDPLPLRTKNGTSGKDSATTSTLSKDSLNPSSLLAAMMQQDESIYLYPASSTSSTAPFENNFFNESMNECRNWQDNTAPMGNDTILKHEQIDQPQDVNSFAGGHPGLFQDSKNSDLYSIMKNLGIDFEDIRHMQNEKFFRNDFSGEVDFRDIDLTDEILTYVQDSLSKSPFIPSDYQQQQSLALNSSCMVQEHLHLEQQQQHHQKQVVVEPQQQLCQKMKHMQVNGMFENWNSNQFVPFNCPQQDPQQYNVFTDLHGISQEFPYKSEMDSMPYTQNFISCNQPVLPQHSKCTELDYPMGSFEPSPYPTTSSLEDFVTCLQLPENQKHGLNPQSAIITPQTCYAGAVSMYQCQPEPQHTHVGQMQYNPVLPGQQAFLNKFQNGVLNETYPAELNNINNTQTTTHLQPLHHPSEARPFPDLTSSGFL

With `CCOC(=O)c1ccc(OCCN2C[C@H](O)[C@@H](O)[C@H](O)[C@H]2CO)cc1`, the Potency result in [1], in [2], in test [4], in test [5], in test [6] and in test [7] was “inactive” in each case. Moreover, the Potency result (with Aromatase (Homo sapiens); in test [8]; in [9]; in test [10]; in test [11]; in test [12]) was “inactive” throughout. For the same molecule, the Potency result in [13], in test [14], in test [15], in test [16] and in test [17] was “inactive” each time. The molecule was classed as inactive in test [3].
For `C=C1C[C@@]23CC[C@H]4[C@@](C)(CCC[C@@]4(C)C(=O)O[C@@H]4O[C@H](CO)[C@@H](O)[C@H](O)[C@H]4O)[C@@H]2CC[C@]1(O[C@@H]1O[C@H](CO)[C@@H](O)[C@H](O[C@@H]2O[C@H](CO)[C@@H](O)[C@H](O)[C@H]2O)[C@H]1O[C@@H]1O[C@H](CO)[C@@H](O)[C@H](O)[C@H]1O)C3`, the Potency entry in test [1], in [2], in test [18], in test [5], in [6] and in test [19] was “inactive” throughout. In addition, the Potency entry (in the test with Aromatase (Homo sapiens); in [8]; in test [9]; in test [10]; in [11]; in [13]) was “inactive” each time. For the same molecule, the Potency result in test [14], in test [15], in [16] and in [17] was “inactive” throughout. The result in test [3] was inactive.
Take `Brc1cc2ccccc2c2ccccc12`: the Potency entry in test [1], in test [2], in test [18], in [5], in [6] and in test [19] was “inactive” in each case. Moreover, the Potency result (in test [7]; with Aromatase (Homo sapiens); in [8]; in test [9]; in test [10]; in test [11]) was “inactive” each time. Also, the Potency result in [12], in test [13], in [14], in [16] and in test [17] was “inactive” each time. Also, the outcome in test [3] was inactive.
For the molecule `O=C=Nc1cccc(C(F)(F)F)c1`, the Potency in [1] is 60.7 µM (active); in test [2] it was 54.1 µM (active). In addition, the molecule was classed as inactive in [3]. In addition, the Potency entry in [18], in test [5], in [6], in [19], in test [7] and in test [8] was “inactive” throughout. Moreover, the Potency entry in [10], in [11], in test [15], in [16] and in [17] was “inactive” each time.
Take `C=C1c2cccc(O)c2C(O)=C2C(=O)[C@]3(O)C(O)=C(C(N)=O)C(=O)[C@@H](N(C)C)[C@@H]3[C@@H](O)[C@H]12`: the Potency entry in [1], in test [2], in [18], in [5], in [6] and in test [19] was “inactive” each time. Further, the Potency result (in [7]; in the test with Aromatase (Homo sapiens); in [8]; in [9]; in test [10]; in [11]) was “inactive” each time. Moreover, the Potency entry in test [13], in [14], in [16] and in test [17] was “inactive” in each case. Besides, the result in test [3] was inactive.
Turning to `CCCCN1CCCC1C(=O)Nc1c(C)cc(C)cc1C` (centres undefined), the Potency entry in [1], in test [2], in test [18], in [5], in test [6] and in test [19] was “inactive” throughout. Besides, the Potency result (in test [7]; with Aromatase (Homo sapiens); in test [8]; in test [10]; in test [13]; in test [14]) was “inactive” each time. For the same molecule, in test [16], the Potency entry is “inactive”. For the same molecule, the molecule was called inactive in [3].
For `C=C1CCC2CC1C2(C)C` (centres undefined), the Potency result in test [1], in test [2], in test [18], in test [5], in test [6] and in [19] was “inactive” each time. For the same molecule, the Potency result (in [7]; with Aromatase (Homo sapiens); in test [8]; in [10]; in test [11]; in test [13]) was “inactive” each time. Also, the Potency result in [14], in [15], in test [16] and in test [17] was “inactive” in each case. Also, the call in [3] was inactive.
On to `NCCNCCO`, for which the Potency result in [1], in test [2], in test [18], in test [5], in test [6] and in test [19] was “inactive” in each case. The Potency result (in [7]; with Aromatase (Homo sapiens); in [8]; in test [9]; in test [10]; in [11]) was “inactive” in each case. The Potency entry in [12], in [13], in test [14], in test [15], in test [16] and in [17] was “inactive” in each case. The outcome in test [3] was inactive.

(Values after PubChem BioAssay (Tox21).)
